Assay results published in PubChem BioAssay (EPA / NIEHS).
Results filed as inconclusive are left out. More than one record can exist for a structure, and the calls need not agree. The source made the active and inactive calls. The calls were made as follows, unless noted: active = hit-call score of the fitted dose curve at least 0.9, where 1 is the maximum; inactive = score below 0.9.

Tests used:
[1] = CCTE_Deisenroth_AIME_384WELL_CTox_Active: Cytotoxicity Assessment (CTOX) in CCTE's 384-well Estrogen Receptor Transactivation Assay with AIME metabolic competence (metabolism positive), Deisenroth Lab (AID 2284037; active = hit-call score of the fitted dose curve at least 0.9, where 1 is the maximum;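 also: chemicals first conditioned 2 h by alginate-bound induced rat liver S9 before cells; activity means signal loss indicating cell death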)
In short: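 Chemicals pre-incubated 2 hours with alginate-immobilised phenobarbital/beta-naphthoflavone-induced male Sprague Dawley rat liver S9, then conditioned medium applied 24 hour to VM7Luc4E2 cells. Viability by fluorogenic protease substrate; 10-point series 0.002 - 200 uM.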

[2] = target: Estrogen receptor (Homo sapiens) (UniProt P03372); assay: CCTE_Deisenroth_AIME_384WELL_LUC_Inactive: CCTE's 384-well Estrogen Receptor Transactivation Assay without AIME metabolic competence (ERTA luciferase; metabolism negative), Deisenroth Lab (AID 2284038; active = hit-call score of the fitted dose curve at least 0.9, where 1 is the maximum;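 also: VM7Luc4E2 breast cells given medium preincubated 2 h with S9-free microspheres; hits raise estrogen receptor luciferase signal so potencies reflect agonists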)
Estrogen receptor (Homo sapiens), sequence (P03372 whole entry, looked up): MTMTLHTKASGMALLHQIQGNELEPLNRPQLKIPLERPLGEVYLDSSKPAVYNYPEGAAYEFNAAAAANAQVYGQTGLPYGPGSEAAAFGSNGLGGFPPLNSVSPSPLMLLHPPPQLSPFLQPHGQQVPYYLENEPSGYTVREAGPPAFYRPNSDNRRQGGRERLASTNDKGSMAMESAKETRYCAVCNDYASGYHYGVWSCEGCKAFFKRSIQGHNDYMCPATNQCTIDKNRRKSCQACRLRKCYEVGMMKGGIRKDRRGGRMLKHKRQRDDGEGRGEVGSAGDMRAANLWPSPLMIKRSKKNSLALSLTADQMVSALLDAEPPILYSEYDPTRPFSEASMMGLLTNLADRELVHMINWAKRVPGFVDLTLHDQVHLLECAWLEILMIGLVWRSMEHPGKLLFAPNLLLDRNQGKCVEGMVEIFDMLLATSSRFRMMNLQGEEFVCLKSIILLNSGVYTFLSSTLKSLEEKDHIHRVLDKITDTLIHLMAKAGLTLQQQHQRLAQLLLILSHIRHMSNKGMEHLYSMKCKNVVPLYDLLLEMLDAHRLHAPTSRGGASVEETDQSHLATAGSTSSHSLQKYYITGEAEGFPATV
In short: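 Metabolism-negative mode: AIME lids stamped in alginate-water, no hepatic S9. 2 h chemical incubation → medium onto VM7Luc4E2 ERTA, 24 h. Readout luciferase luminescence; gain-of-signal fit vs 17beta-estradiol. Conc. 0.002 - 200 uM.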

[3] = CCTE_Deisenroth_AIME_384WELL_CTox_Inactive: Cytotoxicity Assessment (CTOX) in CCTE's 384-well Estrogen Receptor Transactivation Assay without AIME metabolic competence (metabolism negative), Deisenroth Lab (AID 2284039; active = hit-call score of the fitted dose curve at least 0.9, where 1 is the maximum;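 also: cell viability via live-cell protease substrate cleaved to fluorescent probe; cells exposed 24 h to medium preincubated 2 h with alginate-water beads without S9; loss of fluorescence signal means loss of viability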)
In short: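 Fluorescence from a live-cell protease substrate, read after 24 h in VM7Luc4E2 cells, indicated viability. Test medium came from a 2 h AIME step without hepatic S9 (alginate-water microspheres); concentrations spanned 0.002 - 200 uM, single technical replicate per run.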

[4] = target: Estrogen receptor (Homo sapiens) (UniProt P03372); assay: CCTE_Deisenroth_AIME_384WELL_LUC_Shift: CCTE's 384-well Estrogen Receptor Transactivation Assay with AIME metabolic competence data shift (ERTA luciferase; difference in metabolism positive and negative), Deisenroth Lab (AID 2284041);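 also: shift is response with S9 minus without S9 so positive means metabolism raised ER signal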
In short: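 Chemicals (0.002–200 uM, 10 points) pre-incubated 2 h with alginate-encapsulated induced male Sprague Dawley rat liver S9 or S9-free, then medium applied 24 h to VM7Luc4E2 cells; luciferase. Endpoint is per-concentration difference, S9-positive minus negative.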

[5] = CCTE_Shafer_MEA_dev_active_electrodes_number: CCTE's Neural Network Formation Assay for Number of Active Electrodes, Shafer Lab (AID 2284040; active = hit-call score of the fitted dose curve at least 0.9, where 1 is the maximum;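 as to AC50: potency for loss of active electrodes versus DMSO so lower counts are hits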)
In short: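 Developing rat cortical networks on MEAs, exposed DIV 0–12. Value is the AUC of active-electrode counts (≥5 spikes/min) from days 5, 7, 9, 12, relative to DMSO.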

[6] = CCTE_Shafer_MEA_dev_burst_rate: CCTE's Neural Network Formation Assay for Burst Rate, Shafer Lab (AID 2284042)
In short: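 Developmental network assay measuring how 12-day exposure of rat cortical neuron cultures alters bursting on extracellular MEA recordings. Values are AUC of well-mean burst rate across four recording days, relative to DMSO vehicle.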

[7] = CCTE_Shafer_MEA_dev_bursting_electrodes_number: CCTE's Neural Network Formation Assay for Number of Bursting Electrodes, Shafer Lab (AID 2284043; active = hit-call score of the fitted dose curve at least 0.9, where 1 is the maximum;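 as to AC50: potency is for loss of bursting electrodes relative to DMSO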)
In short: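 Rat cortical primary neurons, 48-well MEA, 16 electrodes/well; dosing DIV 0–12, re-dosed with full media change DIV 5, 9. Recordings DIV 5/7/9/12, AxIS adaptive spike detector; bursting electrode = ≥1 burst/2 min. AUC across days; loss of signal vs DMSO.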

[8] = CCTE_Shafer_MEA_dev_per_burst_interspike_interval: CCTE's Neural Network Formation Assay for Burst Interspike Interval, Shafer Lab (AID 2284044);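 also: mean spike spacing inside bursts as AUC over recordings on days 5 7 9 12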
In short: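 Rat cortical primary cultures, 16 electrodes/well; compound from plating, renewed with full media change DIV 5 and 9. Spikes via adaptive detector; per-burst ISI well-mean over active bursting electrodes; AUC of DIV 5/7/9/12 recordings; loss-direction fit vs DMSO.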

[9] = CCTE_Shafer_MEA_dev_burst_duration_mean: CCTE's Neural Network Formation Assay for Mean Burst Duration, Shafer Lab (AID 2284045);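 as to AC50: curve fitted for loss meaning shorter burst duration than DMSO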
In short: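 Rat cortical cultures, 1.5 x 10^5 cells/well with laminin drop; continuous dosing days 0–12, media plus treatment refreshed DIV 5, 9. AxIS adaptive spike detection; mean single-electrode burst duration, AUC over four recordings, negative direction vs DMSO.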

[10] = CCTE_Shafer_MEA_dev_interburst_interval_mean: CCTE's Neural Network Formation Assay for Mean Interburst Interval, Shafer Lab (AID 2284046);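 also: well-mean interburst interval of bursting electrodes as AUC over four recording days; curve fitted for decrease in interburst interval relative to DMSO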
In short: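 Network formation assay in primary rat cortical cultures, exposed from DIV 0 to 12. Mean interburst interval per well, integrated as AUC over four recordings.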

[11] = CCTE_Shafer_MEA_dev_inter_network_spike_interval_mean: CCTE's Neural Network Formation Assay for Mean Inter-network Spike Interval, Shafer Lab (AID 2284047)
In short: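 Compound was given at plating to primary rat cortical neurons and renewed with full medium changes on DIV 5 and 9. Extracellular activity was recorded on days 5, 7, 9, 12; AUC values were fitted for loss relative to DMSO control.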

[12] = CCTE_Shafer_MEA_dev_network_spike_number: CCTE's Neural Network Formation Assay for Number of Network Spikes, Shafer Lab (AID 2284048);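 also: synchronized bursts across electrodes counted on days 5 7 9 12 and integrated as AUC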;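 as to AC50: fit as a loss of signal meaning fewer network spikes than DMSO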
In short: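 Rat cortical primary cultures on 48-well MEA (16 electrodes/well); continuous exposure DIV 0–12, full medium and treatment exchange DIV 5, 9. Readout: network spike count, AxIS adaptive detection, recordings DIV 5/7/9/12 collapsed to AUC; loss-of-signal fit, DMSO baseline.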

[13] = CCTE_Shafer_MEA_dev_network_spike_peak: CCTE's Neural Network Formation Assay for Mean Number of Electrodes in Network Spike, Shafer Lab (AID 2284049);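 as to AC50: fitted for loss of signal meaning fewer electrodes in network spikes than DMSO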
In short: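 Network-spike peak electrode count from recordings on days 5, 7, 9 and 12 was combined as trapezoidal area under the curve. Rat cortical cultures were treated continuously from plating, with compound renewed at each feed (DIV 5, 9); fits versus DMSO.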

[14] = tested on: DIO2 (gene 1734); assay: CCTE_GLTED_hDIO2: CCTE's human Deiodinase 2 (DIO2) Inhibition Assay, Great Lakes Toxicology and Ecology Division (GLTED) Lab (AID 2284050; active = hit-call score of the fitted dose curve at least 0.9, where 1 is the maximum)
In short: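 Triplicate cell-free incubations (3 h) of human DIO2 with chemical preceded colorimetric Sandell-Kolthoff quantitation of liberated iodide; DMSO served as negative control for curve fitting.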

[15] = CCTE_Shafer_MEA_dev_spike_duration_mean: CCTE's Neural Network Formation Assay for Mean Spike Duration, Shafer Lab (AID 2284051);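 also: mean network spike duration pooled as area under curve over DIV 5 to 12 recordings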;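 as to AC50: potency for a decrease in mean network spike duration versus DMSO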
In short: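 With DMSO as baseline, loss of mean network spike duration was scored from extracellular recordings of rat cortical neurons on MEA plates. Exposure spanned plating to DIV 12; the four recording days were collapsed into one AUC value.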

[16] = CCTE_Shafer_MEA_dev_per_network_spike_spike_number_mean: CCTE's Neural Network Formation Assay for Mean Number of Spikes in a Network Spike, Shafer Lab (AID 2284053);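 as to AC50: fitted as decrease in spikes per network spike relative to DMSO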
In short: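 First, rat cortical cells (1.5 x 10^5/well) were seeded onto MEA wells; second, dosing began at plating and was refreshed on DIV 5 and 9; finally, network-spike spike counts across DIV 5–12 were summarized as AUC.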

[17] = tested on: DIO3 (gene 1735); assay: CCTE_GLTED_hDIO3: CCTE's human Deiodinase 3 (DIO3) Inhibition Assay, Great Lakes Toxicology and Ecology Division (GLTED) Lab (AID 2284055; active = hit-call score of the fitted dose curve at least 0.9, where 1 is the maximum;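 also: potency is for inhibition seen as loss of released iodide signal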)
In short: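 Steps: incubate adenovirus-produced hDIO3 with chemical for 3 hours; detect freed iodide via cerium-arsenic Sandell-Kolthoff colorimetry; compare with DMSO baseline.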

[18] = CCTE_Shafer_MEA_dev_AB: CCTE's Alamar Blue Assay for Cytotoxicity in the Neural Network Formation Assay, Shafer Lab (AID 2284083; active = hit-call score of the fitted dose curve at least 0.9, where 1 is the maximum;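 also: resazurin reduction fluorescence as viability of cultured neurons; twelve days of exposure from plating with re-dosing on DIV 5 and 9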)
In short: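 Cytotoxicity companion to the developmental MEA: primary rat cortical neurons, 12-day exposure starting day 0, compound refreshed DIV 5 and 9; resazurin fluorescence, fitted against DMSO vehicle.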

[19] = CCTE_Shafer_MEA_acute_AB: CCTE's Alamar Blue Assay for Cytotoxicity in the Neural Acute Assay, Shafer Lab (AID 2284069; active = hit-call score of the fitted dose curve at least 0.9, where 1 is the maximum;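 also: active compounds lower the viability signal compared with DMSO wells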)
In short: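 Cytotoxicity endpoint for acute MEA exposures of primary rat cortical neurons on day 13 or 15. Resazurin reduction is read fluorescently at 544/590 nm, with DMSO as the negative-control baseline.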

[20] = CCTE_Shafer_MEA_acute_LDH: CCTE's Lactate Dehydrogenase Assay for Cytotoxicity in the Neural Acute Assay, Shafer Lab (AID 2284086; active = hit-call score of the fitted dose curve at least 0.9, where 1 is the maximum;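 also: active means LDH release rises above DMSO vehicle level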)
In short: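 Cytotoxicity readout: spectrophotometric LDH activity in supernatant of rat primary cortical neurons, post-plating day 13 or 15, sampled after 40 min compound exposure; signal gain relative to DMSO baseline.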

Measured: AC50

CC(=O)CCC(C)C
inactive: [1] | [2] | [3] | [4]

C=CC(=O)OCC(F)(F)C(F)(F)C(F)(F)COC(=O)C=C
inactive: [6] | [8] | [11]
active: [5] 4.25 µM | [7] 1.52 µM | [9] 3.86 µM | [10] 8.65 µM | [12] 1.18 µM | [13] 4.61 µM | [14] 26.3 µM | [15] 5.18 µM | [16] 4.72 µM | [17] 45.1 µM | [18] 7.96 µM

CCCCOC(=O)C(C)O (centres undefined)
inactive: [1] | [2] | [3] | [4]

OCC(O)CC(F)(F)C(F)(F)C(F)(F)C(F)(F)F (centres undefined)
inactive: [5] | [6] | [7] | [8] | [9] | [10] | [11] | [12] | [13] | [15] | [16]

CCCCCCCCCCCCC[N+](C)(C)Cc1ccccc1
active: [14] 22.2 µM | [17] 17 µM

NC(O)(C(F)(F)F)C(F)(F)F
active: [13] 0.00434 µM
inactive: [5] | [6] | [7] | [8] | [9] | [10] | [11] | [12] | [13] | [15] | [16]

OCCCCC(F)(F)C(F)(F)C(F)(F)C(F)(F)F
not listed: [1] | [2] | [3] | [4] | [14] | [17] | [19] | [20]
inactive: all other assays above

CCN(CCO)S(=O)(=O)C(F)(F)C(F)(F)C(F)(F)C(F)(F)C(F)(F)C(F)(F)C(F)(F)C(F)(F)F
not listed: [1] | [2] | [3] | [4] | [14] | [17] | [19] | [20]
inactive: all other assays above

CCCCCCCC/C=C\CCCCCCCC(=O)N(C)CC(=O)O
active: [1] 124 µM | [14] 55.6 µM | [17] 22 µM
inactive: [3] | [4]

O=C(O)C(F)(F)C(F)(F)C(F)(F)OC(F)(F)F
inactive: [6] | [8] | [9] | [10] | [11] | [12] | [13] | [15] | [16]

CCCCCCCCn1sc(Cl)c(Cl)c1=O
active: [14] 26 µM | [17] 7.82 µM

Cc1ccc(O)c(-n2nc3ccccc3n2)c1
active: [2] 38.2 µM
inactive: [4]

NC(=O)C(F)(F)C(F)(F)C(F)(F)F
inactive: [6] | [8] | [9] | [10] | [11] | [12] | [13] | [15] | [16]

CCN=C1C=CC(=C(c2ccc(N(CC)CC)cc2)c2ccc(N(CC)CC)cc2)c2ccccc21
inactive: [4] | [20]
active: [1] 59.1 µM | [3] 57.3 µM | [14] 42 µM | [17] 8.42 µM | [19] 6.86 µM

C=CC(=O)OCCC(F)(F)C(F)(F)C(F)(F)C(F)(F)F
inactive: [5] | [6] | [7] | [8] | [9] | [10] | [11] | [12]
active: [13] 23.5 µM | [14] 31.5 µM | [15] 22.7 µM | [16] 15 µM | [17] 51.8 µM | [18] 21.8 µM

CC(C)OC=O
inactive: [1] | [2] | [3] | [4]

FC(F)(F)C(F)(F)C(F)(F)C(F)(F)C(F)(F)C(F)(F)C(F)(F)CCI
inactive: [5] | [6] | [7] | [8] | [9] | [10] | [11] | [12] | [13] | [15] | [16]
